Reference: PubChem BioAssay AID1259343 (VanderVen Lab, College of Veterinary Medicine, Cornell …, 2017)
Among all 6,200 compounds or so, about 2,900 (47%) were called active. The set was probably picked from earlier hits. The list shows a part of the results. Values without a mark were called inactive. No stated cut-off is given here; in the data, active means inhibition above about 50%; inactive means the rest.

Experiment: Mycobacterium tuberculosis growth inhibition, primary screen (AID 1259343)
Conditions: inhibition: at 10 µM, stronger effect = higher value; outcome: 10 uM

Compound | inhibition
Fc1cccc(Nc2cc3[nH]c(-c4cccc(F)c4)cc3cn2)c1 | 30.6%
C=C(C)COc1ccc2c(=O)c(-c3ccccc3)c(C)oc2c1 | 51.9% (active)
CCOC(=O)Cc1csc(NC(=O)c2csc(-c3cc4ccccc4[nH]3)n2)n1 | 65.7% (active)
O=C(Nc1ccc(Oc2ccccc2F)cc1)C1CCN(CCCn2cccn2)CC1 | 86.6% (active)
Cc1ncc(-c2ccc(NC(=O)C3CC3C)cc2)o1 (centres undefined) | 94.6% (active)
Fc1ccccc1Cc1noc(CN2CCCN(Cc3ccccc3F)CC2)n1 | 34%
O=C(CCCc1ccc(Cl)cc1)N1CCCC(CO)(Cc2ccc(F)cc2F)C1 (centres undefined) | 18.9%
Cc1ccc(OCC(=O)Nc2cc(-c3ccco3)nn2-c2nc(C)c(C)c(=O)[nH]2)cc1 | 101% (active)
OCC#Cc1csc(CN2CCN(c3nccc4ccccc34)CC2)c1 | 51.9% (active)
Cn1cc(-c2nc(C(=O)NC34CC5CC(CC(C5)C3)C4)cs2)cn1 | 31.8%
CCCc1ncc(CN2CCC(C(=O)Nc3cccc(-c4cccc(F)c4)c3)CC2)cn1 | inactive
O=C(NN=Cc1ccco1)c1cc(Br)ccc1O | 98.8% (active)
CC(=NNc1ncnc2sc(C)c(C)c12)c1ccc(Cl)s1 | 47.1%
CCN(C)c1cc(N2CCN(Cc3cc4ccccc4n3C)CC2)ncn1 | 49.3%
CN(C)c1ccc(-c2nc(-c3cc4c5c(c3)CC(=O)N5CCC4)cs2)cc1 | -34.5%
Oc1c(C(c2ccc(Br)cc2)N2CCCC2)cc(Cl)c2cccnc12 (centres undefined) | 10.6%
O=[N+]([O-])c1ccc(C2SCCS2)cc1 | -11.2%
S=c1[nH]nc(COc2ccccc2Cl)o1 | -28.9%
CCCc1cc(=O)[nH]c(-n2nc(C)cc2NC(=O)CCc2ccccc2)n1 | -14.3%
CC(=O)c1ccc(-c2ccc(Br)s2)cc1 | 37%
COCc1cc(C(=O)N2Cc3ccccc3N(C)CC2C)no1 (centres undefined) | -8.57%
N#CC(=Cc1ccc(Cl)cc1)c1nc(C2CC2)cs1 | 20.5%
COc1ccc(CC(=O)Nc2cc(-c3cccs3)nn2-c2nc(C(C)C)cc(=O)[nH]2)cc1 | 100% (active)
CCOC(=O)C(CC)Sc1nnc(NC(=O)c2ccc(Br)cc2)s1 (centres undefined) | 91.5% (active)
CC(C)COc1ccc(NC(=O)c2ccnnc2)cc1Cl | 50.1% (active)
CC1CCN(S(=O)(=O)NCc2cc(-c3ccccc3)on2)CC1 | 20.4%
Nc1cccc(-c2cc(Nc3ccc(Oc4ccccc4)cc3)ncn2)c1 | 9.35%
O=C(CCc1nnc(CCCCc2ccccc2)o1)NCC[C@@H]1C[C@@H]2C=C[C@H]1C2 | 78.5% (active)
CCN=c1scc(C)n1N=Cc1cc(Br)c(O)c(Br)c1 | 84.4% (active)
